Shown are actives, neighbours in structure and some others; about 1.9% of the full set was active somewhere.
aDG glyco up: increases alpha dystroglycan glycosylation. hit rate 0.22% among 360,000. Pro5-aDG cells, alpha-DG glycosylation AlphaScreen (IIH6); 0% Pro5, 100% B10-LARGE cell signal. activation, % at 10 µM;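 active = activation of at least 8% versus controls, or a plate z-score of at least 8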;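 note: Pro5 are CHO cells carrying HIG-tagged alpha-DG that lacks glycosylation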
EBNA-1 inhibitor: blocks EBNA-1 binding to DNA; AID 1950; inhibition, % at 14.8 µM; hit rate 0.34% among 300,000; EBNA-1 DNA binding, fluorescence polarization; in the data active = inhibition above about 28%
NCF1 inh: inhibitors of human p47phox binding; AID 1274; p47phox/p22phox peptide binding, fluorescence polarization, 2 h; inhibition, % at 24.7 µM; P14598; hit rate 0.53% among 220,000;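 active = inhibition above about 30%, limit read from the data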;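 note: 0% = p47phox with labelled peptide and 100% = labelled peptide alone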
Target sequence (P14598 whole entry, looked up): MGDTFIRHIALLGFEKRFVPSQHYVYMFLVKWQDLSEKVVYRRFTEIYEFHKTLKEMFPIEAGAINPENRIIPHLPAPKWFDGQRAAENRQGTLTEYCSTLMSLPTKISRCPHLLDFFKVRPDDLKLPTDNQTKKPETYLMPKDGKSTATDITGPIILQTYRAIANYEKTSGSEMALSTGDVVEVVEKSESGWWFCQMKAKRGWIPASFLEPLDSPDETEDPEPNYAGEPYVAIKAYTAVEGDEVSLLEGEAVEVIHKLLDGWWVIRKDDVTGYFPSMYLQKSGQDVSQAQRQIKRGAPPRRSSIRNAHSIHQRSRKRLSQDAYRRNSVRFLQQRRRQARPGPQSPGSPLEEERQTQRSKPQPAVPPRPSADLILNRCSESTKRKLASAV
Rev-erbA mod: modulators of human Rev-erb alpha DNA binding; Rev-erbα–FITC-DNA binding, fluorescence polarization, 90 min; P20393; hit rate 0.79% among 370,000; activity, % at 10 µM;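 active = activity above about 14%, limit read from the data; passing the limit was not always enough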;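 note: 0% = DMSO wells with 35 nM protein and 100% = DMSO wells with 750 nM protein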
ZTA counter: blocks Epstein-Barr virus ZTA, an EBNA-1 counter-screen | P03206 | ZTA-DNA binding, fluorescence polarization | inhibition, % at 11 µM | hit rate 0.15% among 320,000; in the data active = inhibition above about 33%
Target sequence (P03206 whole entry, looked up): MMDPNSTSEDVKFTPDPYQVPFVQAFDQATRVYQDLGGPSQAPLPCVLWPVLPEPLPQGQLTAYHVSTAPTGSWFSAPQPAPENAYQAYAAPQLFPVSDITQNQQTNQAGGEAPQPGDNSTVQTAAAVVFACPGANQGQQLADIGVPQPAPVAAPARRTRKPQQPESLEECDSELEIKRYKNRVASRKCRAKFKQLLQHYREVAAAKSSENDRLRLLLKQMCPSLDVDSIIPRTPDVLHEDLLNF
PG9 binder: binds the HIV-1 gp120 antibody PG9; hit rate 0.43% among 360,000; inhibition, % at 6.7 µM; TR-FRET gp120-PG9 antibody binding; in the data active = inhibition above about 8.5%
EBNA-1 inh conf: EBNA-1 (EBV) inhibition, confirmation. shares compounds with EBNA-1 inhibitor. Recombinant EBNA-1 DBD, Cy5-DNA fluorescence polarization. inhibition, % at 14.8 µM. hit rate 35% among 830. AID 2292;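 active = mean inhibition across replicates above a set limit taken from the earlier primary screen, cut at about 28% in these data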;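 note: plate controls were EBNA-1 protein with DMSO for no effect and wells lacking EBNA-1 for full effect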
ZTA DNA inh trip: counter-screen for EBNA-1 inhibitors: Epstein-Barr virus ZTA inhibitors, triplicate. shares compounds with EBNA-1 inhibitor. Zta-ZRE DNA binding, Cy5 fluorescence polarization. inhibition, % at 11.1 µM. AID 2328. 830 tested, under 10 active;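 active = mean inhibition over triplicates above a set limit taken from the primary EBNA-1 screen, cut at about 37% in these data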;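 note: purified full length Zta protein with Cy5 labeled ZRE DNA probe; 0% = Zta with DMSO and 100% = wells lacking Zta protein; inhibitors lower polarization by freeing the labeled DNA probe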
* marks the source's active call; other numbers are inactive results; / = no result given.

SMILES	aDG glyco up	EBNA-1 inhibitor	NCF1 inh	Rev-erbA mod	ZTA counter	PG9 binder	EBNA-1 inh conf	ZTA DNA inh trip
Cc1cccc(C)c1NC(=O)c1cc(S(N)(=O)=O)c(Cl)cc1O	/	/	/	5.9	/	/	/	/
COC(=O)[C@]12C[C@H](CC(=O)NCc3cccs3)C(=O)N(Cc3ccc(Cl)cc3Cl)C1=C[C@H](COCc1ccccc1)O[C@@H]2C	/	/	/	1.9	/	/	/	/
COC(=O)C(Cc1ccccc1)NC(=O)CNC(=O)c1sc2ccccc2c1Cl (stereo not given)	-0.2	6.8	/	6.4	5.6	2.3	/	/
Cc1ccc(NC(=O)CSc2nnc(NC(=O)c3ccc(S(=O)(=O)N4CCOCC4)cc3)s2)cc1	-0.2	56.4*	-20.1	-5.2	10.1	-0.6	84.3*	11.1
O=C(OC12CCCN(C1)/C(=C/c1ccncc1)C2)c1ccc(Cl)cc1 (stereo not given)	/	/	/	-0.2	/	/	/	/
COc1ccc(/C=C/C(=O)Oc2cccc(/C=N/NC(=O)c3cccc(F)c3)c2)cc1	0.2	28.8*	-14.8	1.4	0.4	0.6	3.5	1.2
COc1ccccc1NC(=O)Nc1ccc(C(N)=O)cc1	0.2	46.2*	-6.7	0.6	0.0	0.5	-9.3	11.6
NS(=O)(=O)c1ccc(NC(=O)CSc2nc3ccccc3c(=O)n2-c2ccc(Br)cc2)cc1	/	/	/	11.5	/	/	/	/
CS(=O)(=O)c1ccc(Cl)c(NC(=O)Cc2ccccc2F)c1	0.5	5.3	/	-4.3	9.9	-0.2	/	/
CCOc1ccc2nc(SCC(=O)NNC(=O)c3ccco3)c(C)cc2c1	0.1	57.2*	/	2.2	7.0	-0.7	42.0*	1.7
O=C(Nc1ccc(Cc2ccncc2)cc1)c1cccc([N+](=O)[O-])c1	1.6	-3.2	-9.7	3.0	-11.5	-0.9	/	/
Cc1ccc(CN(c2ccc(C(=O)NCc3ccc4c(c3)OCO4)cc2)S(C)(=O)=O)cc1	-0.4	34.7*	-19.0	-5.3	2.1	-4.1	13.6	-3.3
COc1ccc(CCn2c(SCC(=O)Nc3cc(C)on3)nc3ccccc3c2=O)cc1OC	0.1	8.0	5.4	-3.1	1.3	0.2	/	/
COc1ccc2c(c1O)C(=O)c1ccccc1C2=O	/	14.0	-5.0	/	4.0	/	/	/
COc1ccc(C2C(C#N)=C(N)SC(N)=C2C#N)cc1OC	-0.3	8.6	-39.7	0.3	11.9	7.8	/	/
COc1ccc(NC(=O)COC(=O)c2ccc(OCc3ccccc3Cl)c(OC)c2)c(OC)c1	0.1	32.3*	6.3	-6.0	-3.9	-0.5	-8.4	-9.0
COc1ccc(C)cc1NC(=O)C1CC1c1ccccc1 (stereo not given)	-0.1	4.2	/	0.9	-2.8	2.5	/	/
COc1ccc(C=Nn2c(-c3ccccc3F)n[nH]c2=S)cc1OCc1ccccc1	/	/	/	0.7	/	/	/	/
CC(C)CN1C(=O)[C@]2(CC(=O)N(C)C2c2ccccc2)c2cc(-n3cc(CCc4ccccc4)nn3)ccc21 (stereo not given in full)	/	/	/	3.7	/	/	/	/
O=C(Cn1nc(-c2ccc3c(c2)OCCO3)ccc1=O)Nc1cccc(NC(=O)c2ccccn2)c1	/	40.8*	-23.5	/	0.6	/	43.4*	12.3
O=C1Cc2cccc(=O)c(O)c2C(=O)O1	0.4	/	/	-1.5	/	-0.6	/	/
COc1ccc(OC)c(NC(=O)COC(=O)/C=C/c2ccc(Cl)cc2)c1	-0.3	41.8*	-5.4	1.5	-14.5	-2.0	15.1	9.0
COc1cccc(Nc2nnc(SCn3nnc4ccccc4c3=O)s2)c1	-0.2	43.1*	-8.5	-1.2	4.3	-2.1	37.8*	15.9
Cc1cc(C)cc(NC(=O)O[C@@H]2CC[C@@]34CCCN3C(=O)CCC[C@H]4C2)c1	/	/	/	-3.1	/	/	/	/
C[C@H]1CC2C3CCC4=CC(=O)C=C[C@]4(C)[C@@]3(F)[C@@H](O)C[C@]2(C)[C@@]1(O)C(=O)COP(=O)(O)O (stereo not given in full)	/	/	/	-4.2	/	/	/	/
SMILES	aDG glyco up	EBNA-1 inhibitor	NCF1 inh	Rev-erbA mod	ZTA counter	PG9 binder	EBNA-1 inh conf	ZTA DNA inh trip
Cc1ccc(NC(=O)CSc2nnc(-c3cccnc3)n2Cc2ccco2)cc1C	/	/	/	3.1	/	/	/	/
Cc1ccccc1C(=O)N(Cc1ccccn1)CC1CCCO1 (stereo not given)	/	/	/	1.4	/	/	/	/
CCCN(CCC)S(=O)(=O)c1ccc(C(=O)Nc2nnc(-c3cccc(OC)c3)o2)cc1	2.9	11.2	-2.9	-1.2	-0.8	0.1	/	/
CCOc1cc(/C=N/NC(=O)C(=O)N/N=C/c2ccc(O)c(OCC)c2)ccc1O	-0.2	27.7*	/	3.6	7.7	-0.4	23.1	-5.6
CS(=O)(=O)c1ccc(Cl)c(NC(=O)Cc2c(F)cccc2Cl)c1	-0.2	43.9*	-11.5	1.1	-6.0	2.0	30.5*	-11.8
CN(C(=O)COC(=O)c1cc2c(s1)CCCCC2)c1ccccc1	0.0	82.2*	/	4.7	-9.8	-0.4	-0.1	9.4
COc1cc(NC(=O)COC(=O)/C=C/c2ccccc2Cl)cc(OC)c1	-0.1	68.9*	-10.4	-1.8	8.6	-3.7	29.8*	13.4
Nn1c(SCC(=O)NC2CCCCC2)nnc1-c1cc(-c2ccc(F)cc2)n[nH]1	/	/	/	7.1	/	/	/	/
O=C(Nc1ccccn1)c1cc(-c2ccc(Cl)s2)nc2ccccc12	-0.2	/	/	0.1	-0.9	-0.8	/	/
COc1ccc(-n2c(COc3ccccc3)nnc2SCC(=O)Nc2ccc3c(c2)OCCO3)cc1	/	/	/	1.6	/	/	/	/
CNC(=S)NNC(=O)c1sccc1OCc1cccc(C(F)(F)F)c1	0.1	35.3*	0.7	-1.6	1.2	-1.1	65.1*	5.1
CCn1c(Cc2ccccc2)nnc1SCC(=O)Nc1ccc2c(c1)OCCO2	-0.1	28.9*	-6.2	4.2	-0.5	-2.9	-0.5	4.2
CCC(=O)Nc1ccc(Cl)c(NC(=S)NC(=O)c2cc3ccccc3o2)c1	0.0	38.8*	-15.7	15.2	-3.2	7.6	17.6	2.8
CCOc1ccc(NC(=O)CN(C)C(=O)/C=C/c2ccc(S(=O)(=O)N3CCCCCC3)cc2)cc1OCC	-0.3	32.5*	/	-4.2	-0.9	-0.8	14.4	3.8
CCc1ccccc1NC(=S)N=Nc1c(O)n(C)c2ccc(S(=O)(=O)N3CCOCC3)cc12	1.5	49.1*	-11.6	-4.2	-2.8	0.8	-6.4	-1.1
